A selection: hits, their analogues and other compounds. The true share with any hit is near 21%.
Gal4-VP16 FLuc = Gal4-VP16 reporter inhibition counter-screen | AID 2546 | Potency, µM (titrated, usually from 53.6 µM), for the others: at the highest dose activity, negative = inhibition, actives largely listed as inhibitors | Drosophila S2 Gal4-VP16 UAS-luciferase, luminescence, 20 h | 310,000 tested, 3.5% active;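 also: Gal4-VP16 expression switched on by copper sulfate through the metallothionein promoter; potency is read from the fitted curve at half-maximal effect; nearly all actives have a fitted effect of over 50% in size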
DT40 TDP1 CPT = growth inhibition of DT40 Tdp1-/-;hTDP1 cells with camptothecin (screen for TDP1 inhibitors); chicken DT40 Tdp1-/-;hTDP1 cells + 20 nM CPT, ATP luminescence, 48 h; 420,000 tested, 12% active; AID 686979; Potency, µM (top dose mostly 46.2 µM), for inactives: top-dose activity change, negative = growth inhibition, most hits filed as inhibitors; also: potency is read from the fitted curve at half-maximal effect; nearly all actives have a fitted effect of over 55% in size
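Chicken DT40 Tdp1-/- cells complemented with human TDP1, 400 cells/well, exposed to compounds plus 20 nM camptothecin for at least 48 h at 37 C; viability read as ATP content by CellTiter-Glo luminescence.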
TDP1 cell noCPT = qHTS for Inhibitors of human tyrosyl-DNA phosphodiesterase 1 (TDP1): qHTS in cells in absence of CPT; DT40 Tdp1-/- hTDP1 cells, no CPT, ATP luminescence, 48 h; Potency, µM (doses to about 46.2 µM), for inactives: top-dose activity change, negative = growth inhibition, most hits filed as inhibitors; 420,000 tested, 15% active; AID 686978, 2013; also: potency is read from the fitted curve at half-maximal effect; nearly all actives have a fitted effect of over 55% in size
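Luminescent ATP content (CellTiter-Glo) served as the growth readout. Knockout chicken DT40 cells expressing human TDP1 were exposed to compounds without camptothecin for a minimum 48 hr at 37 °C.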
ELG1 repair inh = blocks ELG1-dependent DNA repair in HEK293T cells; HEK293T ELG1-luciferase reporter, luminescence, 16 h; DNA damage induced by 5-fluorouridine; Potency, µM (highest dose often 46.1 µM), without a hit: at the highest dose activity change, negative = inhibition, hits mostly inhibitors; 330,000 tested, 2.3% active; also: potency is read from the fitted curve at half-maximal effect; nearly all actives have a fitted effect of over 55% in size
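HEK293T cells expressing luciferase-tagged ELG1 (2,000/well) received 5-Fluorouridine plus compound or DMSO for 16 hr at 37 °C. Luciferase was read by ONE-Glo luminescence after 30 min at room temperature.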
IL1B secr inh = blocks inflammasome-driven IL-1 beta release. THP-1 LPS/ATP IL-1B secretion, AlphaLISA, 16 h; hits give low values. activity change, % at 57.5 µM. 360,000 tested, 4.7% active; in the data active = activity change below about -50%; inconclusive = mostly about -30% to -49%
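Secreted IL-1B measured by AlphaLISA bead assay after 16 h compound exposure of THP-1 cells; compounds (final up to 57.5 uM) added 1 h before LPS (250 ng/mL) and ATP (1.25 mM) stimulation; lower signal means less secretion.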
RORgamma inh = blocks mouse ROR gamma transcriptional activity. Drosophila S2 Gal4-RORgamma UAS-luciferase reporter, 20 h. 310,000 tested, 5.4% active. P51450. Potency, µM (doses to about 53.6 µM), without a hit: top-dose activity change, negative = inhibition, most hits filed as inhibitors. AID 2551; also: potency is read from the fitted curve at half-maximal effect; nearly all actives have a fitted effect of over 60% in size
Target sequence (P51450 whole entry, looked up, the tested form may be a part): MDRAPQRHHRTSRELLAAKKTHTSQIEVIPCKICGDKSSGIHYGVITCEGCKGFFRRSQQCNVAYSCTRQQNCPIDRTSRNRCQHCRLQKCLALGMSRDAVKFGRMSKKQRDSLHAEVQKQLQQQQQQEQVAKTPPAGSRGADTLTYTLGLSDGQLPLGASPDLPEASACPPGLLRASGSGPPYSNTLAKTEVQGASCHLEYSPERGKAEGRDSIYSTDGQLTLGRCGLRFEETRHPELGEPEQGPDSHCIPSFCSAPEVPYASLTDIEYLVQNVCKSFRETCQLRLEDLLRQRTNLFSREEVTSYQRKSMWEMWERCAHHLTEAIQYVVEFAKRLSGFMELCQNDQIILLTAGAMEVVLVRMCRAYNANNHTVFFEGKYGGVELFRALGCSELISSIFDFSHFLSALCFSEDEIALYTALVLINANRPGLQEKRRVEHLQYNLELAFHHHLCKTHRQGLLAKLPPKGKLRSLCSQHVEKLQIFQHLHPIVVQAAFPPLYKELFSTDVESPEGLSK
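Stably transfected Drosophila Schneider cells are the test system, with ROR gamma fused to Gal4 and luciferase under UAS control; luminescence is read after 20 hr of 700 uM copper sulfate induction at ambient temperature.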
* = called active by the depositor; ? = inconclusive; nt = no result shown; [ ] = dose if it differs, or a comment. Unless noted, calls follow the shape of the dose curve; as a rule, active = well fitted curve in the direction sought with a large enough effect; inconclusive = small, poorly fitted or top-dose-only effect, or another doubt; inactive = no such curve, though single readings can be large; an effect the other way counts as inactive or inconclusive. % is scaled to controls: 0 for no effect and ±100 for the full control effect.

SMILES	Gal4-VP16 FLuc	DT40 TDP1 CPT	TDP1 cell noCPT	ELG1 repair inh	IL1B secr inh	RORgamma inh
COc1ccc(/C=C(\C#N)C(=O)NC(C)c2ccccc2)cc1O (stereo unspecified)	-2%	-25%	?	?	-87*	13%
O=C(CSc1nc2ccsc2c(=O)n1Cc1ccccc1)NCc1ccco1	4%	?	?	-1%	-7	?
CCNc1nc(Oc2ccc(=O)n(-c3ccccc3)n2)nc(N2CCOCC2)n1	0%	?	-23%	?	-2	-15%
COc1cccc(CN2CCNC(=O)C2CC(=O)N(C)C2CCOCC2)c1 (stereo unspecified)	0%	-1%	4%	27%	0	-3%
CCOC(=O)N/N=C(C)/C=C/c1ccccc1	13%	0.37µM*	0.082µM*	?	-3	21%[10 µM]
CC(C)c1ccc(/C=N/NC(=O)CN(c2cccc(Cl)c2Cl)S(C)(=O)=O)cc1	?	29µM*	?	-10%	?	-39%
Cc1cc(C)cc(-c2cc3c(c(-c4c(O)c(-c5cc(C)cc(C)c5)cc5c4CCCC5)c2O)CCCC3)c1	2%	nt	nt	nt	nt	15%
CCN1C(=O)c2cccc3c(S(=O)(=O)N(C(=O)c4ccncc4)c4ccc(OC)cc4)ccc1c23	7.9µM*	?	?	-11%	56	?
Cc1nn(CC(=O)NCCCN2CCC(N3CCCCC3)CC2)c(=O)c2cc(-c3ccccc3)nn12	-7%	7.3µM*	4.1µM*	-11%	-20	22%
Cc1ccc(C)c(N2CCN(C(=O)Nc3ccc4c(c3)N(C)C(=O)CS4)CC2)c1	?	21µM*	16µM*	6.5µM*	46	18%
CCc1ccc(CNC(=O)CCCN2C(=O)c3cccnc3Oc3ccc(Cl)cc32)cc1	nt	21µM*	18µM*	nt	nt	nt
CC[C@@]1(C(=O)OC)N[C@H](CN(C)C(=O)c2ccc(C)cc2)[C@@H]2C(=O)N(C)C(=O)[C@@H]21	nt	2%	0%	10%	16	nt
Cc1cc2c(cc1C)NC(CC(=O)Nc1ccccc1SC(F)(F)F)C(=O)N2 (stereo unspecified)	nt	?	16µM*	nt	nt	nt
Cc1c(C(=O)N2CCCCCC2)c(S(=O)(=O)NCc2ccccc2)c(C)n1C	nt	0%	-17%	nt	nt	nt
CC1CCN(CCOCCOc2ccc(Br)cc2Cl)CC1	-2%	18µM*	21µM*	?	?	-15%
Cc1ccc2nc(-c3cccc(-c4cccc(Cl)c4)c3)c(NCc3ccccc3)n2c1	nt	9.2µM*	?	?	0	nt
CC1(C(=O)NS(=O)(=O)c2ccccc2Cl)CCN1C(=O)Cc1cc(F)ccc1F (stereo unspecified)	nt	-15%	2%	nt	23	nt
COc1ccc(/C=C2/SC(=O)N(CCNC(=O)C3COc4ccccc4O3)C2=O)cc1 (stereo unspecified)	17%	?	21µM*	?	8	?
Cc1ccc(SCCNC(=S)Nc2cc(C)cc(C)c2)cc1	7.9µM*	?	?	-8%	-3	5µM*
N/C(=N\OC(=O)c1ccccc1)C(Cc1ccccc1)C(=O)NOC(=O)c1ccccc1 (stereo unspecified)	nt	2.9µM*	2.6µM*	nt	-89*	nt
Cc1c(OCC(=O)N[C@@H](Cc2c[nH]c3ccccc23)C(=O)O)ccc2c1oc(=O)c1ccccc12	1%	-18%	-11%	12%	13	0%
CCN(CC)CCOC(=O)c1cc(Cl)c(N)cc1OC	8%	2%	0%	6%	6	-24%
Cc1ccc2cc(C(=O)O)c(C)nc2c1	6%	0%	-13%	1%	3	-27%
C[C@H](O)[C@@H]1C(=O)N2CCc3ccc(-c4ccccc4)cc3[C@@H]2C[C@@H]1N(C)C(=O)c1ccco1	nt	?	15µM*	nt	9	nt
Cc1cc(C)n(C(C)CC(=O)NCc2ccc(Cl)cc2)n1 (stereo unspecified)	nt	3%	-12%	nt	nt	nt
SMILES	Gal4-VP16 FLuc	DT40 TDP1 CPT	TDP1 cell noCPT	ELG1 repair inh	IL1B secr inh	RORgamma inh
COc1ccc(OC)c(NC(=O)CCCc2nnc3n(C(C)C)c(=O)c4sccc4n23)c1	nt	-17%	?	nt	nt	nt
CCN1CCN(c2nc(Nc3ccc(C)c(C)c3)nc(N)c2[N+](=O)[O-])CC1	-16%	-22%	23µM*	?	?	17%
CC(C)(C(=O)N1CCC1(C)C(=O)Nc1ccccc1Br)c1ccccc1 (stereo unspecified)	nt	?	?	nt	0	nt
Cn1c(=O)c2sccc2n2c(CCCC(=O)Nc3ccc(Oc4ccccc4)cc3)nnc12	nt	?	16µM*	nt	nt	nt
O/N=C/c1cc(Br)cs1	0%	2%	-7%	6%	3	14%
Cc1ccc(NC(=O)C(NC2CCCc3ccccc32)c2ccccc2)cc1Cl (stereo unspecified)	-65%	2.9µM*	18µM*	-10%	0	2%[10 µM]
CSc1nc(N)n2nccc2n1	nt	-4%	-2%	nt	0	nt
CCN(CC)C(=O)[C@H]1C[C@H](CC(=O)NCc2ccco2)C(=O)N2CCc3c([nH]c4ccc(Cl)cc34)[C@]12C	nt	16µM*	16µM*	?	-5	nt
CCOC(=O)C(C)Oc1cccc2c(=O)n(CC(=O)NCc3ccc4c(c3)OCO4)ccc12 (stereo unspecified)	0%	2.6µM*	2.3µM*	?	-20	8%
CC(C)(C)c1ccc(OCCC(=O)Nc2cccc(S(=O)(=O)NC3=NCCCCC3)c2)cc1	nt	23µM*	23µM*	?	-29	nt
COc1ccc(CN2C(=O)CSCC2(C)C(=O)Nc2ccc3c(c2)OCCO3)cc1 (stereo unspecified)	nt	?	?	nt	-4	nt
CC(C)(C)c1ccc(NC(=O)N2CCN(c3ccc([N+](=O)[O-])cn3)CC2)cc1	?	3.3µM*	8.2µM*	?	nt	40%
COc1ccc(C2CC(c3ccc(F)cc3)n3nc(NC(=O)c4ccco4)nc3N2)cc1 (stereo unspecified)	13µM*	0%	-4%	-9%	-5	7.1µM*
COc1ccccc1-n1c(-c2ccc(F)cc2)coc1=O	8%	15%	2%	0%	7	-7%
CN1CCN([C@@H]2CS(=O)(=O)N[C@H]2COCc2ccccc2)CC1	nt	6%	0%	nt	24	nt
Cc1ccccc1N(CC(=O)NC1CCCCC1)C(=O)c1csnn1	2%	-1%	-7%	7%	5	5%
CCC(=O)O[C@@]1(C(=O)SCF)[C@@H](C)C[C@H]2[C@@H]3C[C@@H](F)C4=CC(=O)C=C[C@@]4(C)[C@]3(F)[C@@H](O)C[C@]21C	-4%[17 µM]	nt	nt	nt	nt	-23%[2.98 µM]
CC1=C(C(=O)N(C)C)CC(CC(=O)NCCCN(C)C)C(=O)N1Cc1ccc(F)cc1 (stereo unspecified)	nt	-5%	4%	nt	24	nt
C(=C\c1ccccc1)/CN1CCN(C(c2nnnn2C2CCCC2)C2CC2)CC1 (stereo unspecified)	nt	18µM*	13µM*	nt	11	nt
